Experimental data reported in PubChem BioAssay (NCI).
This is part of a sample that, as a whole, favours compounds with a hit. Of some 79,000 tested, about 15% had one in any assay. No stated cut-off is given here; in the data, active means growth inhibition above about 70%; inactive means the rest.

Assays:
[1] = NCI Yeast Anticancer Drug Screen. Data for the rad50 strain (AID 155);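 further: 0% = growth of vehicle-only cultures of the same strain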; details: S. cerevisiae rad50 strain growth inhibition; at 50.0 µM; hits give high values
Outline: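 Vehicle-treated cultures provide the reference for the growth inhibition reported for compound-exposed, repair-deficient yeast.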

[2] = NCI Yeast Anticancer Drug Screen. Data for the mec2-1 strain (AID 157); details: S. cerevisiae mec2-1 strain, at 50.0 µM, hits give high values
Outline: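 Vehicle-treated cultures served as reference for growth inhibition of compound-exposed mec2-1 yeast.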

[3] = NCI Yeast Anticancer Drug Screen. Data for the sgs1 mgt1 strain (AID 161);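 further: 0% = growth of cultures given vehicle only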; details: S. cerevisiae sgs1 mgt1 strain, at 50.0 µM, hits give high values
Outline: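 Inhibition of yeast growth, normalised to vehicle-treated controls, is reported for a strain bearing genetic alterations in DNA damage repair.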

[4] = NCI Yeast Anticancer Drug Screen. Data for the cln2 rad14 strain (AID 165);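 further: 0% = growth equal to vehicle treated cultures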; details: S. cerevisiae cln2 rad14 strain, at 50.0 µM, hits give high values
Outline: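 Each compound was tested on cln2 rad14 yeast. Inhibition of growth was calculated against vehicle-exposed controls.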

[5] = NCI Yeast Anticancer Drug Screen. Data for the bub3 strain (AID 167); details: S. cerevisiae bub3 mutant strain, at 50.0 µM, hits give high values
Outline: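 Mutant yeast screening strain plus compound; vehicle-treated cultures serve as the 0% inhibition reference.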

[6] = NCI Yeast Anticancer Drug Screen. Data for the mlh1 rad18 strain (AID 175); details: S. cerevisiae mlh1 rad18 strain growth inhibition; at 50.0 µM; hits give high values
Outline: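 Vehicle-treated cultures served as the reference for growth inhibition in a yeast strain carrying DNA damage repair alterations exposed to each compound.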

Measured: growth inhibition

O=C(Nc1ccc([N+](=O)[O-])c2c1C(=O)c1ccccc1C2=O)c1ccccc1
inactive: [1] -7.7% | [2] -12.1% | [3] -5.95% | [4] -43.4% | [5] 10.1% | [6] -2.9%

O=c1cc[nH]c2cc(C(F)(F)F)ccc12
inactive: [1] -26.4% | [2] -39% | [3] -16.7% | [4] 10.1% | [5] -25.9% | [6] -34%

CN(C)CC1CCCC/C1=N/O (stereo unspecified)
inactive: [1] 0.5% | [2] -6.75% | [3] -9.4% | [4] -17.5% | [5] 2.55% | [6] -5.15%

O=C1C2CC3CC(C2)CC1C3
inactive: [1] 15.1% | [2] -4.5% | [3] 37% | [4] 9.25% | [5] 6.05% | [6] 14.9%

OC1C2CCC(C2)C1CN1CCOCC1 (stereo unspecified)
inactive: [1] -6% | [2] -3.35% | [3] -8.1% | [4] 1.85% | [5] 4.95% | [6] 1.7%

Cc1ccc(N(C(=O)Nc2ccccc2)C2=NCC(C)S2)cc1C (stereo unspecified)
inactive: [1] -29.5% | [2] -17.9% | [3] -37.4% | [4] 2.5% | [5] 39.3% | [6] -39.6%

C#C/C=C/CC(OC(C)=O)C1C/C=C\CC(Br)C(CC)O1 (stereo unspecified)
inactive: [1] 31.1% | [2] 16.5% | [3] 46% | [4] 36.1% | [5] 49% | [6] 45.3%

O=C(Nc1ccccc1)N1CCC[C@@H]2CCCC[C@@H]21
inactive: [1] 3.2% | [2] -0.15% | [3] 0.7% | [4] -82.4% | [5] -6.8% | [6] -4.45%

NC(=O)NC12CC3CC(CC(F)(C3)C1)C2
inactive: [1] -19.6% | [2] -29.1% | [3] -29.7% | [4] -0.95% | [5] -47.5% | [6] -9.85%

CCOC(=O)c1ccc2c3c(ccc([N+](=O)[O-])c13)CC2
inactive: [1] -7% | [2] -6.25% | [3] -14% | [4] -1.9% | [5] 18.5% | [6] -8.35%

CN(C)c1nc(Cl)nc2c1ncn2-c1ccccc1
inactive: [1] 9.85% | [2] -23.2% | [3] 3.1% | [4] -10.7% | [5] -31.4% | [6] -5.1%

COC(=O)c1c(C(=O)OC)c(C(c2ccccc2)c2ccccc2)n(-c2ccccc2)c1Cl
inactive: [1] -17.6% | [2] -21.1% | [3] 0.6% | [4] 0.65% | [5] -18.3% | [6] 1.2%

Nc1nc(/C=C(/O)c2ccccc2)c2ncn(C3OC(CO)C(O)C3O)c2n1 (stereo unspecified)
inactive: [1] 25.3% | [2] -6.25% | [3] 13.4% | [4] -4.7% | [5] 11.2% | [6] -17.8%

CC(C)(C)OC(=O)NC1CCC(C(C)(C)C)CC1 (stereo unspecified)
inactive: [1] 1.95% | [2] -2.95% | [3] -4% | [4] 8.65% | [5] 7.9% | [6] 24.1%

CC(=O)OC1=C(C)C2=C3OC(=O)C(C)=C3CC[C@@]2(C)CC1
inactive: [1] 3.7% | [2] 1.2% | [3] 6.85% | [4] 19.4% | [5] 25% | [6] 6.95%

CC1=Nc2nc(=N)nc3cccc(n23)N1
inactive: [1] -3.55% | [2] -6.55% | [3] -7% | [4] -6% | [5] -7.7% | [6] 5.95%

COc1ccccc1NC(=O)C1=C(C)NC(C)=C(C(=O)Nc2ccccc2OC)C1c1ccco1
inactive: [1] -4.8% | [2] -8.65% | [3] 20.4% | [4] 4.3% | [5] 29.4% | [6] -11.9%

Cc1cc2nnnn2c2ccccc12
inactive: [1] -30.1% | [2] -20.6% | [3] -17.1% | [4] -2.35% | [5] -6.8% | [6] -19.8%

COC(=O)c1c2c(cc3c1CCC3)CCC2
inactive: [1] -21.1% | [2] -3.15% | [3] -31.8% | [4] 14.8% | [5] 32.9% | [6] -20.2%

COC1OC(=O)c2cccc3cccc1c23 (stereo unspecified)
inactive: [1] -9.3% | [2] -14.8% | [3] -8.2% | [4] -7.5% | [5] -2.4% | [6] -18.7%

CCCCN(Cc1ccccc1)C(=O)NC(C)(C)C
inactive: [1] 2.15% | [2] 33.9% | [3] 8.1% | [4] 3.45% | [5] 25.8% | [6] 18.6%
